Results from PubChem BioAssay (NCATS).
Inconclusive results are not listed. Calls of active or inactive are those of the source. Calls come from the whole dose curve; as a rule, active = well fitted curve in the direction sought with a large enough effect; inconclusive = small, poorly fitted or top-dose-only effect, or another doubt; inactive = no such curve, though single readings can be large; an effect the other way counts as inactive or inconclusive.

Assays:
[1] = target: Cytochrome P450 3A7 (Homo sapiens) (UniProt P24462); assay: Cytochrome P450 family 3 subfamily A member 7 (CYP3A7) small molecule antagonists: luciferase biochemical qHTS assay (AID 1963596); settings: P450-Glo CYP3A7 enzyme luminescence, 1 h; series mostly up to 57.4 µM; note: % is set by controls: 0 for no effect and ±100 for the full control effect; nearly all actives have a fitted effect of over 40% in size
Cytochrome P450 3A7 (Homo sapiens), sequence (P24462 whole entry, looked up): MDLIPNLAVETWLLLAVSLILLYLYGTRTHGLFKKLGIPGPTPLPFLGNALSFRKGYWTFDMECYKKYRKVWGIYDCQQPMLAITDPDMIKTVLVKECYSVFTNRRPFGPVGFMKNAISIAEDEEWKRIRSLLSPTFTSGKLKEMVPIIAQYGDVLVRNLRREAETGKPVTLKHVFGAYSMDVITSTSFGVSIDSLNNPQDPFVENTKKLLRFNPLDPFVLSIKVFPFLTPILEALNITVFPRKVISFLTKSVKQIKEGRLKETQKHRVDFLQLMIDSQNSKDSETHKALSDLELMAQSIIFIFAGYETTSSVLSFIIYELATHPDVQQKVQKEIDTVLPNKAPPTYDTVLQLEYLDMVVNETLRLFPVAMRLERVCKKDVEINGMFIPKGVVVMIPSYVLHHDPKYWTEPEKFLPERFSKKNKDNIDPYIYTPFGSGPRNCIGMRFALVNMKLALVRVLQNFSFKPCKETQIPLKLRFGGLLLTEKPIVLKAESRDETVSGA
Outline: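 In this luminescent screen, enzyme and proluciferin substrate meet test compound for 10 min before NADPH regeneration solution drives a 1 h room-temperature reaction; detection reagent halts turnover and luminescence is read 20 min later.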

[2] = Viability qHTS for spleen associated tyrosine kinase inhibitor (SYKi) drug resistant MV4-11 cells (AID 1963824); settings: SYKi-resistant MV4-11 viability, CellTiter-Glo, 72 h; series mostly up to 45 µM; note: nearly all actives have a fitted effect of over 35% in size; note: potency is the fitted concentration of half-maximal effect
Outline: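 SYK-inhibitor-resistant MV4-11 AML cells were seeded at 500 per well onto compound and cultured 72 hours (37 °C, 5% CO2). CellTiter-Glo was then added, and after 10 min at room temperature, luminescence gave viability.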

[3] = Cellular viability qHTS for adrenocortical cancer (ACC) cell line SW-13 (AID 1963989); settings: SW-13 ACC cells viability, CellTiter-Glo, 48 h; activity (max response): hits give low values;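 note: cells grown in serum-free medium with ITS supplement; % is set by controls: 0 for no effect and ±100 for the full control effect; nearly all actives have a fitted effect of over 65% in size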
Outline: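 Viability was read as CellTiter-Glo luminescence after 48 h compound treatment (up to 46 uM final) of SW-13 cells grown serum-free; titration curves were fit with a four-parameter logistic model to give IC50 and efficacy.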

[4] = Cellular viability qHTS for adrenocortical cancer (ACC) cell line NCI-H295R (AID 1963990); settings: CellTiter-Glo ATP luminescence, 48 h; series mostly up to 46.1 µM;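 note: 0% = DMSO only wells and -100% = full killing with cytotoxic reference compound; nearly all actives have a fitted effect of over 60% in size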
Outline: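 CellTiter-Glo ATP luminescence, read 48 h after compound addition, measured viability of NCI-H295R adrenocortical cells grown serum-free with ITS. Final concentrations spanned up to 46 uM. Data normalized to DMSO and doxorubicin, fitted for IC50 and maximal response.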

CC1CCc2cc(F)cc3c(=O)c(C(=O)O)cn1c23 (centres undefined)
inactive: Potency [1] | activity (max response) [3] 5.01% | Potency [4]
active: Potency [2] 6.68 µM

CCCOC(=O)c1ccccc1
inactive: Potency [1] | Potency [2] | activity (max response) [3] 11.8% | Potency [4]

CC(C)(C)NC[C@H](O)COc1nsnc1N1CCOCC1
inactive: Potency [1] | Potency [2] | activity (max response) [3] -5.85% | Potency [4]

O=C1c2c(O)cccc2Cc2cccc(O)c21
inactive: Potency [1] | Potency [2] | activity (max response) [3] 5.31% | Potency [4]

COc1ccc(C(=O)N2CCN(CC(=O)N3CCOCC3)CC2)cc1
inactive: Potency [1] | Potency [2] | activity (max response) [3] 8.16% | Potency [4]

C=C(C)C(=O)OCC(O)CO (centres undefined)
inactive: Potency [1] | Potency [2] | activity (max response) [3] -4.84% | Potency [4]

NC[C@H]1O[C@H](O[C@H]2[C@H](O[C@@H]3O[C@H](CO)[C@@H](O)[C@H]3O)C(O)[C@H](N)C[C@@H]2N)[C@H](N)[C@@H](O)[C@@H]1O (some centres undefined)
inactive: activity change, negative = inhibition [1] 16.1% [at 11.5 µM] | viability, % of control [2] 95.3% [at 9.25 µM] | activity (max response) [3] 8.3% | activity change, negative = viability loss [4] 0.419% [at 9.17 µM]

O=C(c1ccco1)N1CCNCC1
inactive: Potency [1] | Potency [2] | activity (max response) [3] -4.62% | Potency [4]

C[C@@H](O)[C@H]1C(=O)N2C(C(=O)O)=C(SCCN=CN)C[C@H]12
inactive: Potency [1] | Potency [2] | activity (max response) [3] -5.98% | Potency [4]

CCOc1ccc(NC(=O)CC(C)O)cc1 (centres undefined)
inactive: Potency [1] | Potency [2] | activity (max response) [3] -9.31% | Potency [4]

CC1(C)OC[C@@H](COC(=O)CCc2ccc(OC[C@@H](O)CNCCNC(=O)N3CCOCC3)cc2)O1
inactive: Potency [1] | Potency [2] | activity (max response) [3] -0.309% | Potency [4]
